This excerpt belongs to a sample that is enriched for hits.
Casp7 inh = allosteric or competitive inhibitors of human caspase-7 | P55210 | 0.02% of 75,000 active | recombinant caspase-7, Ac-DEVD-AFC fluorescence rate | Potency, µM (series often up to 57.5 µM), usual class: inhibitors; active means well fitted inhibition curve with a large enough effect in the main read-out, with a control signal flat, not every such curve was filed as active
GBA mod = modulators of human glucocerebrosidase. P04062. purified enzyme, resorufin glucoside fluorescence (screen aimed at inhibitors), 20 min. Potency, µM. 1.1% of 48,000 active. AID 360; in the data active means potency below about 15 µM;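 further: the screen sought inhibitors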
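Normal human glucocerebrosidase (0.2 nM final) was assayed with resorufin β-D-glucopyranoside (30 uM final) in 50mM citric acid/KH2PO4, 10mM sodium taurocholate, 0.01% tween-20, pH 5.9. Compounds were titrated; fluorescence (Ex 548, Em 600) read after 20 min at RT.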
Ub-GFP proteasome = proteasome inhibitors stabilizing ubiquitin-GFP reporter | Ubiquitin-GFP reporter cells, proteasome inhibition, GFP fluorescence; response scale: untreated = 0%, 10 µM MG-132 = 100% | Potency, µM (series often up to 45.9 µM), hits mostly activators | 67,000 tested, under 10 active | AID 526; active means well fitted activation curve with a large enough effect, not every such curve was filed as active
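U2OS cells stably expressing ubiquitin(G76V)-GFP, seeded overnight in 0.5% FBS medium, were exposed to compounds (qHTS, 46 uM to 2.9 nM) for 4 hr at 37 °C. GFP-positive cells were counted by laser cytometry (488 ex/515 em), normalized between basal and 10 uM MG-132.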
Epigenetic mod = derepresses silenced GFP locus in mouse C127i cells; mouse C127i GFP locus derepression, cytometry, 30 h; Potency, µM (highest dose often 46.1 µM); 0.09% of 68,000 active
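Derepression screen: silenced CMV-GFP reporter in murine C127i cells, 30 h compound incubation at 37 C, washed cells imaged by laser-scanning cytometer to enumerate GFP-expressing objects of 20 to 120 um.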
Casp1 inh = blocks human caspase-1 allosterically or competitively. AID 900. P29466. Potency, µM (doses to about 57.5 µM), usual class: inhibitors. Caspase-1 enzyme, Ac-WEHD-AFC fluorogenic rate. 0.03% of 75,000 active
HBB splice mod = hemoglobin beta splicing modulation | HBB splicing reporter cell assay, activation; EGFP reporter with mutant IVS2-654 intron; response scale: normalised to 500 nM splice-correcting PNA | 0.06% of 65,000 active | Potency, µM (highest dose often 46.1 µM), most hits filed as activators
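Compounds were applied for 2 days to HeLa EGFP-654 cells, 500/well in Optimem with 2% FCS. The reporter's EGFP is disrupted by mis-splicing of beta-globin intron IVS2-654. Readout: summed well GFP fluorescence from 488 nm laser scanning; reference was 500 nM antisense […] 654 PNA.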
A number is an active result; i = inactive; ? = inconclusive; nt = no result shown; [ ] = remark or other dose. Unless noted, the call rests on the fitted dose curve; in most records, active means well fitted curve in the direction sought with a large enough effect; inconclusive means small, poorly fitted or top-dose-only effect, or another doubt; inactive means no such curve, though single readings can be large; an effect the other way counts as inactive or inconclusive.

SMILES	Casp7 inh	GBA mod	Ub-GFP proteasome	Epigenetic mod	Casp1 inh	HBB splice mod
O[C@H](C[C@@H]1CCCCN1)c1ccc2c(c1)oc1ccccc12	i[11.5 µM]	nt	i[9.17 µM]	1.3µM	i[11.5 µM]	i[9.22 µM]
CC1(C)N=C(C(=O)c2ccccc2)N(O)C1(C)O (stereo unspecified)	i	i	i	i	i	i
On1onc2c3cc(-c4ccccc4)nc3ccc21	i	15	i	i	i	i
CCCC12CN(C(=O)c3ccc(OC)cc3)CC(C)(CN(C(=O)c3ccc(OC)cc3)C1)C2=O	i	i	i	i	i	i
CCCCCCN1CC(O)=C(c2nc3ccccc3[nH]2)C1=N	i	11	i	i	i	i
COc1ccc(CNC(=O)c2cc(-c3ccccc3OC)on2)cc1	i	11	i	i	i	i
CN1CCN(S(=O)(=O)c2ccc(NC(=O)c3ccc(F)cc3)cc2)CC1	i	14	i	i	i	i
NC1=NC2(CCN(Cc3ccccc3)CC2)n2c(nc3ccccc32)N1	i	3.7	i	i	i	i
Cc1nnc(SC(C)C(=O)Nc2ccc3c(c2)OCCO3)s1 (stereo unspecified)	i	i	i	i	i	i
O=C(NCc1nc2ccccc2[nH]1)c1cc2ccccc2oc1=O	i	i	i	i	i	i
COC(=O)CSc1nc2c(c(-c3ccc(C)o3)c1C#N)CCCC2	i	15	nt	i	i	i[0.369 µM]
CCOC(=O)c1c(NC(=O)c2nn(CC)cc2Br)sc(C)c1C	i	nt	i	i	i	i
N#Cc1cccc(NC(=O)N2CCCC3(CCN(C(=O)c4ccncc4)CC3)C2)c1	i	nt	i	i[9.22 µM]	i	i
Cc1nc2c(ccc3nc(NC(=O)c4ccc5c(c4)OCCO5)sc32)s1	i	7.4	i	i	i	i
CC(=O)Nc1ccc(S(=O)(=O)NCCc2csc(C)n2)cc1	i	i	i	i	i	i
CCc1cccc(NC(=O)c2ccc(NS(=O)(=O)c3c(C)noc3C)cc2)c1	i	?	i	i	i	i
CC(=O)N1CCN(c2ccc(NCc3ccccc3)cc2)CC1	i	13	i	i	i	nt
CCOc1ccc(NC(=O)c2ccco2)cc1	i	i	i	i	i	i
CCN1C(=O)[C@H]2[C@H]3[C@H](O)[C@H](O)C/C(=N/OCc4ccccc4)[C@H]3CC[C@@H]2C1=O	i[11.5 µM]	nt	nt	nt	i[11.5 µM]	i[9.22 µM]
COc1cccc(N2CCN(C(=O)c3ccc(=O)oc3)CC2C)c1 (stereo unspecified)	nt	nt	nt	i	nt	nt
Cc1onc(-c2ccccc2Cl)c1C(=O)Nc1cc(=O)n(C)c(=O)n1C	i	i	i	i	i	i
CCN(CC)c1ccc2cc(-c3nc4ccccc4[nH]3)c(=O)oc2c1	?	nt	0.5µM	0.16µM	nt	0.79µM
Cc1cccc(C)c1OCC(=O)Nc1cccc(-c2nnc(-c3ccccc3)o2)c1	nt	nt	nt	i	nt	nt
O=C(COC(=O)CSc1nnc(-c2ccc(Cl)cc2)o1)NCc1ccc2c(c1)OCO2	i	11	i	i	i	i
Cc1ccc(C(=O)NC(Cc2c[nH]c3ccccc23)C(=O)O)o1 (stereo unspecified)	i	nt	i	i	i	i
SMILES	Casp7 inh	GBA mod	Ub-GFP proteasome	Epigenetic mod	Casp1 inh	HBB splice mod
CCCOc1ccccc1NC(=O)CC1Nc2ccccc2NC1=O (stereo unspecified)	i	14	i	i	i	i
CC(C)(C)c1ccc(C(=O)Nc2nonc2-c2nc3ccccc3[nH]2)cc1	i	2.4	i	i	i	i
COC(=O)c1ccc(OCC2c3cc(OC)c(OC)cc3CCN2C(=O)c2ccco2)cc1 (stereo unspecified)	i	i	i	i	i	i[0.369 µM]
COc1ccc(Oc2ncc3nc(-c4ccccc4)c(=O)n(C[C@H]4CCCO4)c3n2)cc1	i	nt	i	i[9.22 µM]	i	i
NC1=NC2(CCCCC2)n2c(nc3ccccc32)N1	i	i	i	i	i	i
O=C(Nc1ccccc1)Nc1ccccn1	i	i	i	i	i	i
O=C(c1ccccc1)c1ccc(N2CCOCC2)c(NC(=O)c2ccco2)c1	i	i	i	i	i	i
O=C(O)CCCCCNc1nc(=S)[nH]c2ccccc12	i	7.73	i	i	i	i[0.369 µM]

Bioassay records: PubChem, National Center for Advancing Translational Sciences (NCATS)
